A short description of assay [1]: rapamycin-like changes in RPL19A-GFP expression – cell-based, S. cerevisiae, multiplex flow cytometry, primary screen (AID 1862; in the data active = percent of DMSO control GFP below about 86%;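 note: lower values mimic rapamycin by blocking the RPL19A rise seen in DMSO cells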). The following applies: S. cerevisiae RPL19A-GFP strain, flow cytometry fluorescence, 3 h; at 10 µM; stronger effect = lower value. (In general: In flow cytometry, cells or beads pass a laser one at a time.)
The nature of assay [2]: TOR pathway GLN3 branch reporter MEP2-GFP changes – S. cerevisiae, multiplex flow cytometry, primary screen (AID 1867;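 active = GFP response, as percent of the DMSO control, above the screen-wide mean plus 3 SD, about 139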;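 note: median GFP channel fluorescence of barcode-gated MEP2-GFP cells measured by flow cytometry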). The following applies: S. cerevisiae MEP2-GFP strain, 3 h, at 10 µM, stronger effect = higher value, 100% means same as DMSO wells.
A short description of assay [3]: TOR pathway RTG branch CIT2 reporter changes – S. cerevisiae, GFP fusion, multiplex flow cytometry, primary screen (AID 1870;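 active = percent response above a set limit, the screen-wide mean plus 3 SD, cut at about 130% in these data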;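 note: barcoded CIT2-GFP strain pooled with four other GFP strains with rapamycin as positive control; median GFP fluorescence per well over plate mean of DMSO wells so 100% = DMSO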). The following applies: S. cerevisiae CIT2-GFP expression, 3 h, at 10 µM, stronger effect = higher value.
Assay [4] can be described thus: TOR pathway LAP4-GFP level changes – S. cerevisiae, multiplex flow cytometry, primary screen (AID 1873;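 active = GFP signal, as percent of the solvent control, above the screen mean plus 3 SD, about 149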). Conditions: S. cerevisiae LAP4-GFP expression, 3 h, at 10 µM, stronger effect = higher value.
Assay [5] is described as follows: yeast AGP1-GFP level changes, GLN3 branch – cell-based, multiplex flow cytometry, S. cerevisiae, primary screen (AID 1887;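 active = GFP signal above the screen-wide mean plus 3 SD, that is over about 124.5% of the solvent control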;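 note: AGP1-GFP fusion strain of S. cerevisiae within a five-strain barcoded multiplex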). Conditions: 3 h, at 10 µM, stronger effect = higher value.
Assay [6] is described as follows: reduced mouse 2C T cell binding to pMHC/ICAM-1 vesicles – MLPCN validation set, flow cytometry, LFA-1/ICAM-1 modulator project, pilot screen (AID 2523;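 active = response below a set limit, under 55% cells CD8-positive and vesicle-bound, and CD8 cells' 90th-percentile brightness under 279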;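 for vesicle binding response: mean PE anti-B7-1 fluorescence of CD8+ cells relative to row control; 100% = QL9-loaded vesicles with DMSO vehicle in the same plate row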). Conditions: 2C mouse CD8+ T cells, at 7 µM, stronger effect = lower value; double positive events: measured here: CD8+/vesicle+ event percentage.
For assay [7], the target named is Integrin beta-1 (Homo sapiens) + Integrin alpha-4 (Homo sapiens) (UniProt P13612+P05556). Nature of the assay: alpha4beta1 integrin LIBS antibody binding reduction – U937 cells, HUTS-21 mAb, flow cytometry, validation set, VLA-4 allosteric modulator project, pilot screen (AID 2674;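 active = inhibition above 50%, about 3 SD of the validation set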;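 note: antibody binding induced by the VLA-4 ligand LDV present at three times its Kd; 0% = LDV ligand with antibody and no compound and 100% = antibody without LDV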). Conditions: HUTS-21 LIBS mAb binding, at 6.7 µM, stronger effect = higher value, binding induced by LDV ligand.

Assay [8] in a line: calorie-restriction mimetic ROS inhibitors, yeast – validation compound set, pilot screen (AID 2706;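 active = superoxide response below 65% of plate, a cut near 3 SD across the whole screen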;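 note: yeast exposed to compound for one week at 30 degrees C before staining; 100% = mean of all compound wells on the same plate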). Conditions: S. cerevisiae aging, superoxide DHE fluorescence; at 10 µM, stronger effect = lower value.
The target of assay [9] is Beta-adrenergic receptor kinase 1 (Homo sapiens) (UniProt P25098). The assay is described as follows: GRK2 binders displacing RNA aptamer, biochemical, validation, human GRK2, bead flow cytometry (AID 488806). Conditions: bead-bound GRK2, FAM-aptamer displacement, at 10 µM, stronger effect = higher value.
Assay [10] concerns the target AP-2 complex subunit beta (Homo sapiens) (UniProt P63010). The assay is described as follows: beta-arrestin/AP2 interaction blockers – biochemical, validation set, GST-AP2 beads, flow cytometry, pilot screen (AID 504541;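 active = inhibition above 54%, about 3 SD of non-fluorescent compounds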;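 note: AP2 carries R879A mutation and is captured from E. coli lysate; bead-bound FITC arrestin peptide fluorescence measuring arrestin peptide binding to AP2; 0% = DMSO wells and 100% = excess unlabeled arrestin peptide control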). The following applies: FITC arrestin peptide, at 10 µM, stronger effect = higher value, AP2 beta2 appendage fragment, R879A mutant.
The nature of assay [11]: cytosolic pH regulators acting via V-ATPase – S. cerevisiae, pHLuorin, HTS validation (AID 504600; in the data active = response above about 15%;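 note: plate controls were DMSO for no effect and reference compound for full effect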). Conditions: V-ATPase proton transport, at 10 µM, stronger effect = higher value.
The subject of assay [12] is anti-desmoglein-3 scFv antibody binding to human DSG3. Nature of the assay: blockers of pathogenic pemphigus antibody–desmoglein-3 binding – biochemical, validation compound set, bead-based, flow cytometry, pilot screen (AID 588368;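 active = binding below the plate cutoff, the plate median minus 3 SD, with a reading above zero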;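 note: signal is the median channel fluorescence of bead-bound GFP antibody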). Conditions: Protein G beads, DSG3-Fc, scFv-GFP binding, at 10 µM, stronger effect = lower value.
Assay [13] in a line: Nile Red efflux blockade in pump-expressing yeast – validation compound set, multiplex, phenotypic, pilot screen (AID 588506;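 active = efflux inhibition above 0.42, the validation set average plus 4 SD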;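 note: Nile Red retained in cells so higher fluorescence means more efflux inhibition; 0 = negative control wells and 1 = enniatin B 25 µM full block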). Conditions: S. cerevisiae pump-expressing triplex, Nile Red efflux flow cytometry; at 10 µM; stronger effect = higher value; the pumps come from Candida albicans.
Assay [14] deals with ATP-binding cassette sub-family B member 6 (Homo sapiens) (UniProt Q9NP58). Nature of the assay: blockers of ABCB6-driven porphyrin uptake – K562-ABCB6 cells, flow cytometry, validation set, pilot screen (AID 588550;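 active = inhibition above the screen-wide mean plus 3 SD, about 51%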;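 note: 0% = DMSO wells and 100% = benzethonium chloride 70 µM positive control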). Conditions: K562-ABCB6 porphyrin accumulation, 1 h, at 10 µM, stronger effect = higher value.
A short description of assay [15]: AML differentiation inducers, ER-HoxA9 marrow cells – cell-based, GFP/MAC1 double positive, flow cytometry, validation set, primary screen (AID 588685;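 active = differentiation response of at least 50%, scaled between solvent and reference control, from cells with both markers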;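 note: compound exposure lasts four days before antibody staining and flow analysis; 0% = DMSO wells and 100% = 5 µM fulvestrant positive control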). The following applies: stronger effect = higher value, normalized: vehicle 0, fulvestrant 100.

Records with an inconclusive call do not appear. Calls of active or inactive are those of the source.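 Rule for the calls, unless noted: active = aptamer binding inhibition above 30%, about 3 SD of noise from non-fluorescent compounds; inactive = inhibition at or below 30%.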

Sequence of Beta-adrenergic receptor kinase 1 (Homo sapiens) (P25098 whole entry, looked up): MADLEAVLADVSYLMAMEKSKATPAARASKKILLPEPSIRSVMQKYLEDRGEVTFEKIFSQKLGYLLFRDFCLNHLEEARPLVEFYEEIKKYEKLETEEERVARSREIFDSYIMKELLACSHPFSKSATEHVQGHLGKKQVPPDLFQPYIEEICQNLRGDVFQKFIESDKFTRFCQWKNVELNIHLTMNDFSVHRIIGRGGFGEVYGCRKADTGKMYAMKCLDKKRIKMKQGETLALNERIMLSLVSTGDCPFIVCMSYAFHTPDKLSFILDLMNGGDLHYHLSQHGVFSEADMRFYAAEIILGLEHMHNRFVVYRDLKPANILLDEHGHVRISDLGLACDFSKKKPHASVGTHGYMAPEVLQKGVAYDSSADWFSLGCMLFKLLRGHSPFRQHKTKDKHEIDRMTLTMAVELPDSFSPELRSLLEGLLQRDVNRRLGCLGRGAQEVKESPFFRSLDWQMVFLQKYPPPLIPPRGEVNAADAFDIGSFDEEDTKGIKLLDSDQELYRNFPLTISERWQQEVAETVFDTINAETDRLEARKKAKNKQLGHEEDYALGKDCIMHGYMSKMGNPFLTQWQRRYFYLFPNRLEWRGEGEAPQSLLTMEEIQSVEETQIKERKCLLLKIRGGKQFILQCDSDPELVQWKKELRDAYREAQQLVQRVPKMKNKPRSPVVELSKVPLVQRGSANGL
Sequence of ATP-binding cassette sub-family B member 6 (Homo sapiens) (Q9NP58 whole entry, looked up): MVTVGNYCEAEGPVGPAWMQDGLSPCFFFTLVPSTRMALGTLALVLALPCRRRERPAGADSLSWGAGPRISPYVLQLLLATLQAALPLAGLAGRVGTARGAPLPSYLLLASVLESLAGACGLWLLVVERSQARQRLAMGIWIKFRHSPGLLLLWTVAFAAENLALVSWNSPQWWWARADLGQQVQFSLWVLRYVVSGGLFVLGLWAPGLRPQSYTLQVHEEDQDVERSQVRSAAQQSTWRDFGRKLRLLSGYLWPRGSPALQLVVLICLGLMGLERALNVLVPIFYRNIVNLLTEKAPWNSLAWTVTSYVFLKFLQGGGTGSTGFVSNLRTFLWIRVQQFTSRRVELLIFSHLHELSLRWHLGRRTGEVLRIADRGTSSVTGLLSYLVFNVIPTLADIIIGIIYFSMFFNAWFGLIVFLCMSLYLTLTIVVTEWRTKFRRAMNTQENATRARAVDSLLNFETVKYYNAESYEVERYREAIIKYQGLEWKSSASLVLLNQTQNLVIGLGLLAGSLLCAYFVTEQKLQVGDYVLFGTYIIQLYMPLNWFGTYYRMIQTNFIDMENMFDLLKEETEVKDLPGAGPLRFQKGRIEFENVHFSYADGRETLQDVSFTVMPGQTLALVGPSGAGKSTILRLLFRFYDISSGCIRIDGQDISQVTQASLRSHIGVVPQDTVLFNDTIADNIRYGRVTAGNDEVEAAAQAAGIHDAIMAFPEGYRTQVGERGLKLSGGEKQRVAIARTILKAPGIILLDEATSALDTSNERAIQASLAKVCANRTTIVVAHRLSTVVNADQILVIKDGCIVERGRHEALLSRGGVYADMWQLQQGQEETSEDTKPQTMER
Sequence of Integrin beta-1 (Homo sapiens) + Integrin alpha-4 (Homo sapiens) (P05556 whole entry, looked up): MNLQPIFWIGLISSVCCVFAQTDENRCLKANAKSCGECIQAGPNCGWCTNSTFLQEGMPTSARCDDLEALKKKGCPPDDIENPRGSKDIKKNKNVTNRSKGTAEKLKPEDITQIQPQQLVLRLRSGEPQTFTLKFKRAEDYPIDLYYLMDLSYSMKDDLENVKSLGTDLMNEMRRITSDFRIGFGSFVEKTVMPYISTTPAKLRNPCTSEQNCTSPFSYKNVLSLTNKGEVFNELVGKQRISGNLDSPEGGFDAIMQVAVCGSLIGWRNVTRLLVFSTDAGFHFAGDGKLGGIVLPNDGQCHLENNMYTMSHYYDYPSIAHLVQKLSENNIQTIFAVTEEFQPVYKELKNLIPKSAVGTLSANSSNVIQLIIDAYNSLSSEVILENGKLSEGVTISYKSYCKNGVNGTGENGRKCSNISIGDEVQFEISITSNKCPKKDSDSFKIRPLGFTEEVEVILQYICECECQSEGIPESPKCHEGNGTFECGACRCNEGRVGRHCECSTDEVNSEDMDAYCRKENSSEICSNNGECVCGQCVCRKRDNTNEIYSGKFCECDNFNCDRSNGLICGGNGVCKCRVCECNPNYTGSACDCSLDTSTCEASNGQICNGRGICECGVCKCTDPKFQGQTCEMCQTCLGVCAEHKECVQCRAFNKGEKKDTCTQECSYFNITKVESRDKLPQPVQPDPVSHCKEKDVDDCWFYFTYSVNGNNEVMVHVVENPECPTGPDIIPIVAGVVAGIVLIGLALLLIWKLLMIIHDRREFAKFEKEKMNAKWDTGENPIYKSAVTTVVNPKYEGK
Sequence of Integrin beta-1 (Homo sapiens) + Integrin alpha-4 (Homo sapiens) (P13612 whole entry, looked up): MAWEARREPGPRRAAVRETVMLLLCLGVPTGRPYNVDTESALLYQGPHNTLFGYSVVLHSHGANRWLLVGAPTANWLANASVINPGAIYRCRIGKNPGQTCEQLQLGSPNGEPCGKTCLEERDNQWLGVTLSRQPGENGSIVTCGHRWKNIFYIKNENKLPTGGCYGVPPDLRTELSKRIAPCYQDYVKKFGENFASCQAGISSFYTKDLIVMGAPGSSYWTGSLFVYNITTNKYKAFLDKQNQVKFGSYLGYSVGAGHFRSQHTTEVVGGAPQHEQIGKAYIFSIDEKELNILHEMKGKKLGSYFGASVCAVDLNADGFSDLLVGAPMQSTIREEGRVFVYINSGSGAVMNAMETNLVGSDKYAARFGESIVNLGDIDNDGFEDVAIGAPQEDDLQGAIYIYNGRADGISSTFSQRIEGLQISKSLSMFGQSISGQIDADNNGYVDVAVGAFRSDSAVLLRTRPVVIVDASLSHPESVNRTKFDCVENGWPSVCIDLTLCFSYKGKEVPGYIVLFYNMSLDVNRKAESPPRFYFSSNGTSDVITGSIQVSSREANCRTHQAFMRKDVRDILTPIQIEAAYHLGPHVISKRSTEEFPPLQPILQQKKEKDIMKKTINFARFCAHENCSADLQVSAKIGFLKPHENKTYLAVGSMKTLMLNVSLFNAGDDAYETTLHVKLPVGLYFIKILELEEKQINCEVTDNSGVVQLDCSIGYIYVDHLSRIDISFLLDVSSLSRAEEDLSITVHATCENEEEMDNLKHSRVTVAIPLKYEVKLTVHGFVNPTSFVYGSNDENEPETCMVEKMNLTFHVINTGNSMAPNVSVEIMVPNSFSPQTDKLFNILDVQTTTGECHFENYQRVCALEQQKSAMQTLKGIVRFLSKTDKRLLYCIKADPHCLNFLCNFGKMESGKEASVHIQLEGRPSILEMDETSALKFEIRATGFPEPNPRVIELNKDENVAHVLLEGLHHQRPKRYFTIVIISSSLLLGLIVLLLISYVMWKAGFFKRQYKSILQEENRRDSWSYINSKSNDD
Sequence of AP-2 complex subunit beta (Homo sapiens) (P63010 whole entry, looked up, the tested form may be a part, one chain of several): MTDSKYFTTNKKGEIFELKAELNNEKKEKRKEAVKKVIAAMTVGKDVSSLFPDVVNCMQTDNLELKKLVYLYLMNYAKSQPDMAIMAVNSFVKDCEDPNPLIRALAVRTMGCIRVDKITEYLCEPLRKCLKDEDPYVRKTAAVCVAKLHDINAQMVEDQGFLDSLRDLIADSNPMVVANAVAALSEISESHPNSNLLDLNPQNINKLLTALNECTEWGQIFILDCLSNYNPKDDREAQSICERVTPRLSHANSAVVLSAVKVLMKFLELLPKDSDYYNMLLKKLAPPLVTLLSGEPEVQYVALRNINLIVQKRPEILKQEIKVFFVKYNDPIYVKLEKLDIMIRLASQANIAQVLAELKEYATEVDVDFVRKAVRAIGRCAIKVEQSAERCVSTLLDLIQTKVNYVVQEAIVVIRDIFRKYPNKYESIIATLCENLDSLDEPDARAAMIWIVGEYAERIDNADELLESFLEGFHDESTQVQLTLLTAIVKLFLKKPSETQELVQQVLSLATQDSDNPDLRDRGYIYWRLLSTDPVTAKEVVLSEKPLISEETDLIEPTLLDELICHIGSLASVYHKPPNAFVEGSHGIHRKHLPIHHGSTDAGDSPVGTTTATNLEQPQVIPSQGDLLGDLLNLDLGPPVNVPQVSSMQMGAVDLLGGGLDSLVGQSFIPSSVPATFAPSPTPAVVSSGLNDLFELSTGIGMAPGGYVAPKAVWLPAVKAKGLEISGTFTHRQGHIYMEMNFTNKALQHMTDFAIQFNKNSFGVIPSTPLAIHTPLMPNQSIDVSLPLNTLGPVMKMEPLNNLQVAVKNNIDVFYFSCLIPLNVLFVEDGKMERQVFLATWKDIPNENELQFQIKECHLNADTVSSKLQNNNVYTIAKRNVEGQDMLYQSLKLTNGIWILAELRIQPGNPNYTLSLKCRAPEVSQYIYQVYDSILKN

As a reminder, the inhibition is the change of the read-out against control, counted positive when it falls. Regarding `O=C(O)CCSc1nc2ccccc2s1`, in [1], the percent of DMSO control GFP was 104% (inactive). Besides, the GFP response vs DMSO in [2] is 99.9% (inactive); in assay [4], 106% (inactive). Besides, in [3], the percent response of DMSO control is 102% (inactive). For the same compound, the GFP response, % of DMSO in assay [5] is 95.8% (inactive). In [6], this compound registered a double positive events of 49.5%. Moreover, the vesicle binding response in assay [6] was 183% (inactive). Besides, the inhibition was -9.57% (inactive) in assay [7], -3.62% (inactive) in assay [10] and 8% (inactive) in assay [14]. Besides, the superoxide response (% of plate) in assay [8] was 115% (inactive). In [9], the aptamer binding inhibition was 7% (inactive). Besides, the response in assay [11] was -1.68% (inactive). Moreover, the binding (% of control) in assay [12] was 101% (inactive). Also, the efflux inhibition (fraction of control) in assay [13] was 0.44 (active). In addition, the differentiation response in assay [15] was 17.6% (inactive).
`Cc1ncc([N+](=O)[O-])n1CC(O)CCl` (centres undefined): the percent of DMSO control GFP in [1] was 101% (inactive). Further, the results for the GFP response vs DMSO in [2] and in [4] were 103% (inactive) and 104% (inactive), respectively. Further, the percent response of DMSO control in [3] is 102% (inactive). In addition, the GFP response, % of DMSO in assay [5] was 100% (inactive). The double positive events in [6] stood at 59.5%. Further, the vesicle binding response in assay [6] is 193% (inactive). The inhibition is 7.22% (inactive) in [7], 24.7% (inactive) in [10] and 8% (inactive) in [14]. In assay [8], the superoxide response (% of plate) was 101% (inactive). Also, the aptamer binding inhibition in assay [9] is 4% (inactive). Moreover, the response in assay [11] was -1.86% (inactive). Also, in assay [12], the binding (% of control) was 105% (inactive). Further, in [13], the efflux inhibition (fraction of control) was -0.09 (inactive). The differentiation response in assay [15] was -0.2% (inactive).
Take `CC1(C)Cc2ccccc2C(C(Cc2ccccc2)C(N)=O)=N1` (centres undefined): the percent of DMSO control GFP in assay [1] was 100% (inactive). The GFP response vs DMSO was 99.9% (inactive) in [2] and 89.3% (inactive) in assay [4]. Moreover, the percent response of DMSO control in [3] was 106% (inactive). Also, the GFP response, % of DMSO in assay [5] is 92.7% (inactive). For the same compound, the double positive events in [6] came out at 51%. Further, in assay [6], the vesicle binding response is 132% (inactive). For the same compound, the inhibition in [7] is 24% (inactive); in [10], -4.92% (inactive); in [14], 9% (inactive). The superoxide response (% of plate) in assay [8] was 116% (inactive). Also, the aptamer binding inhibition in assay [9] is 3% (inactive). Further, the response in [11] is 6.35% (inactive). Also, the binding (% of control) in assay [12] is 101% (inactive). Moreover, the efflux inhibition (fraction of control) in [13] was 0.44 (active). Besides, the differentiation response in assay [15] is -5.05% (inactive).
For `COC1(C)CC2C(CC1OC(=O)c1cc([N+](=O)[O-])cc([N+](=O)[O-])c1)C2(C)C` (centres undefined), the percent of DMSO control GFP in assay [1] was 104% (inactive). Also, the GFP response vs DMSO in [2] was 99.9% (inactive); in assay [4], 178% (active). For the same compound, the percent response of DMSO control in [3] is 106% (inactive). For the same compound, in assay [5], the GFP response, % of DMSO was 74.2% (inactive). This compound displayed a double positive events in assay [6] of 52.4%. Also, the vesicle binding response in [6] was 222% (inactive). For the same compound, the inhibition in assay [7] is -3.97% (inactive); in assay [10], -6.29% (inactive); in [14], 9% (inactive). In addition, in [8], the superoxide response (% of plate) is 114% (inactive). Further, the aptamer binding inhibition in [9] was 5% (inactive). Moreover, the response in assay [11] was 3.54% (inactive). Besides, in [12], the binding (% of control) was 99.3% (inactive). In assay [13], the efflux inhibition (fraction of control) was -0.35 (inactive). Further, the differentiation response in [15] is -18% (inactive).

The values above are taken from PubChem BioAssay.
